# Laboratory results taken from PubChem BioAssay (NCI).
# The panel holds about 79,000 compounds, 15% with a hit somewhere; the sample as a whole holds those more often. Unmarked numbers belong to inactive results. Activity calls are given as the source filed them. No stated cut-off is given here; in the data, active means growth inhibition above about 70%; inactive means the rest.
# Assay: NCI Yeast Anticancer Drug Screen. Data for the mlh1 rad18 strain (AID 175)
# Settings: S. cerevisiae mlh1 rad18 strain growth inhibition; at 50.0 µM; hits give high values
# Description: Growth inhibition of yeast strains with defined genetic alterations is measured as a screen for potential anti-cancer activity. Selected strains with alterations in DNA damage repair or cell cycle control were exposed to compounds and growth inhibition was measured relative to vehicle treated controls. The strain used in this assay is mlh1 rad18
row,SMILES,growth inhibition
1,Cc1ccc(C(O)C2CC2)cc1 (stereo not given),-0.65%
2,NC(=O)c1ccc(N=C(N)N=C(N)N)cc1,-2.05%
3,Cn1cnc2nc(Cl)nc(Cl)c21,11.2%
4,O=C(Nc1cc(-c2ccccc2)[nH]n1)c1ccc(Cl)cc1,-3.3%
5,COc1cc(C(=O)NC(=S)Nc2ccc3ccccc3c2)cc(OC)c1OC,13.1%
6,CN(C)c1ccc2oc(=O)c3ccccc3c2c1,-33%
7,CC(C)C1CCCCC1O (stereo not given),6.8%
8,CCOC(=O)c1cc2cccc(OC)c2oc1=O,-0.2%
9,COc1ccc2c(NCCCCCCCCNc3c4ccccc4nc4cc(OC)ccc34)c3ccccc3nc2c1,88.3% (active)
10,O=S(=O)(O)c1ccc(O)c2ccccc12,56.2%
11,COc1cc(C2c3cc4c(cc3C3OC(=O)C2C3CO)OCO4)cc(OC)c1OC (stereo not given),-3.85%
12,O=C(O)c1ccnc(Br)c1,-14.2%
13,O=C(CCl)N1CCN(C/C=C/c2ccccc2)CC1,28.5%
14,CCOC(=O)C1OC1c1ccccc1 (stereo not given),22.9%
15,O=C(O)COCC(=O)O,4.75%
16,CCc1nc(N)nc(N)c1-c1ccc(Cl)cc1,-21.2%
17,CC(C)=C(NC(=O)c1ccccc1)C(=O)O,12.9%
18,CC(=O)c1ccc(C)c(N)c1,27.4%
19,Cc1cccc(CO)c1,-22.1%
20,Nc1nc(OCc2ccccc2)c2[nH]cnc2n1,-42.5%

row,SMILES,growth inhibition
1,CC(=O)OCC1CCCO1 (stereo not given),-32%
2,COc1cc(OC)c2ccc(=O)oc2c1,24.1%
3,N#Cc1ccc(OC(=O)Nc2ccc(Cl)c(Cl)c2)cc1,5.8%
4,c1ccc(Cc2ccccc2)cc1,1.15%
5,c1ccc2c(N3CCCCC3)ncnc2c1,-3%
6,CC(=O)OCC1=CC2OC(=O)C3=COC(OC4OC(CO)C(O)C(O)C4O)C1C32 (stereo not given),-51.6%
7,O=C(O)CSCSCC(=O)O,3.1%
8,CC(=O)c1ccc2c(ccc3ccccc32)c1,3.9%
9,COc1ccc(/C(C#N)=C2C=C/C(=N/O)c3ccccc3\2)cc1,19.9%
10,NC(=S)N/N=C/c1ccc(N)cc1,7.5%
11,CC1SC(N)=NC1=O (stereo not given),2.55%
12,O=c1[nH][nH]c(=O)c2cc([N+](=O)[O-])ccc12,18.1%
13,O=c1cc(-c2ccccc2)[nH]c2c1CCCC2,-3.5%
14,O=C(O)c1cccc([N+](=O)[O-])c1,-27.4%
15,O=[N+]([O-])c1ccccc1S(=O)c1ccccc1[N+](=O)[O-],14.7%
16,Nc1ccc(NC(=O)c2cccc(N)c2)cc1,22%
17,CCCCOC(OCCCC)c1ccccc1,12.2%
18,Cc1cc(Cc2cc(C)c(N)cc2N)c(N)cc1N,15.9%
19,CCCOC(=O)C(O)c1ccccc1 (stereo not given),14.8%
20,CCCC(=O)c1cc(C)ccc1OC,-3.2%
